This excerpt belongs to a sample that is enriched for hits.
Methyltransferases = Primary Screen for Target Class Profiling of Small Molecule Inhibitors of Methyltransferases; purified enzyme, MTase-Glo SAH luminescence; active compounds read low; calls only at 40 µM; hit rate 3.9% among 25,000; AID 1745853, 2022; call rule not given here
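Each enzyme was assayed with SAM and its substrate. SAH formation detected by MTase-Glo luminescence; single-point 40 uM screen[…].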
Starred values were filed as active, the others as inactive; ! = not active in a repeat. % is set by controls: 0 for no effect and ±100 for the full control effect.

How did C=CC(=O)N1CCN(C(=O)CNc2cc(-c3ccccc3Cl)c(Cl)cc2OC)CC1 do in these assays?
Methyltransferases: inactive

What do the screens show for `CC(=O)Nc1c2n(c3ccccc13)CC(C)(C(=O)NC1CCCC1)N(C1CCC(C)CC1)C2=O` (stereo not drawn)?
Methyltransferases: inactive

What do the screens show for `CCCn1c(=O)c2ccc(C(=O)NC(C)CC)cc2n2c(=O)n(CC(=O)Nc3ccc(C)c(F)c3)nc12` (stereo not drawn)?
Methyltransferases: inactive

How did CCCCN(CCCC)CCCN1C(=O)c2cc3occc3n2CC1(C)C(=O)NC1CCCCCC1 (stereo not drawn) do in these assays?
Methyltransferases: inactive

How did O=C(CCc1nnc2n(Cc3ccc(Cl)cc3)c(=O)c3ccccc3n12)Nc1ccc(F)c(F)c1 do in these assays?
Methyltransferases: inactive

What do the screens show for `Cn1c(=O)n(C)c2cc(S(=O)(=O)N(Cc3ccco3)C(=O)c3ccco3)ccc21`?
Methyltransferases: inactive

What do the screens show for `Cc1cc2c(cc1S(=O)(=O)Nc1ccc(Cl)cc1)n(C)c(=O)n2C`?
Methyltransferases: inactive

What do the screens show for `CN(C)CCCN1c2ccccc2Sc2ccc(Cl)cc21`?
Methyltransferases: inactive

How did CCCC(=O)N(c1ccc(OC)cc1)S(=O)(=O)c1ccc2c(c1)n(C)c(=O)n2C do in these assays?
Methyltransferases: inactive

How did Cc1cc(=O)oc2c(C=O)c(O)ccc12 do in these assays?
Methyltransferases: active

How did CCn1c(=O)n(CC)c2cc(S(=O)(=O)Nc3ccc(Br)cc3)ccc21 do in these assays?
Methyltransferases: inactive

What do the screens show for `Cc1ccc(C(N)=O)cc1Nc1nccc(-c2cn(C(C)C)c3cnccc23)n1`?
Methyltransferases: active

What do the screens show for `COc1cc2c(Nc3ccc(Br)cc3F)ncnc2cc1OCC1CCN(C)CC1`?
Methyltransferases: active

How did COC(=O)C1=C(C)NC(C)=C(C(=O)OC)C1c1cccc(NC(=O)NCCCN2CCC(c3cccc(OC)c3)CC2)c1 do in these assays?
Methyltransferases: active!

What do the screens show for `COc1ccc(N2CCN(C(=O)c3ccc(Nc4nc5ccccc5n5nnnc45)cc3)CC2)cc1`?
Methyltransferases: inactive

How did COc1cc2ncnc(-n3nc(-c4ccccn4)nc3N)c2cc1OC do in these assays?
Methyltransferases: inactive

How did CCCn1c(=O)c2cc(F)ccc2n2c(SCc3ccccc3Cl)nnc12 do in these assays?
Methyltransferases: inactive

How did C[C@@H]1O[C@@H](O[C@H]2[C@H](OC(=O)[C@]34CCC(C)(C)C[C@H]3C3=CCC5[C@@]6(C)C[C@H](O)[C@H](O[C@@H]7O[C@H](CO)[C@@H](O)[C@H](O)[C@H]7O)[C@@](C)(CO)C6[C@H](O)C[C@@]5(C)[C@]3(C)CC4)OC[C@H](O)[C@@H]2O)[C@H](O)[C@H](O)[C@H]1O[C@@H]1OC[C@@H](O)[C@H](O[C@@H]2OC[C@](O)(CO)[C@H]2O)[C@H]1O (stereo partly drawn) do in these assays?
Methyltransferases: inactive

How did CCOCCCN1C(=O)c2cc3c(OC)ccc(OC)c3n2CC1(C)C(=O)NC1CCCCC1 (stereo not drawn) do in these assays?
Methyltransferases: inactive

Results for O=C(Nc1ccnc(NC(=O)C2CC2)c1)c1c(Cl)cccc1Cl ?
Methyltransferases: inactive

Results for Cn1c(=O)c2[nH]cnc2n(C)c1=O ?
Methyltransferases: inactive

Results for COc1ccccc1CN1C(=O)c2cc(C(C)(C)C)nn2CC1(C)C(=O)NCc1ccccc1 (stereo not drawn) ?
Methyltransferases: inactive

What do the screens show for `C[C@](N)(Cc1ccc(O)cc1)C(=O)O`?
Methyltransferases: inactive

What do the screens show for `CCC1(CO)CCCN(CCCOc2ccc(C(N)=O)cc2)C1` (stereo not drawn)?
Methyltransferases: inactive

What do the screens show for `Cn1c(=O)n(C)c2cc(S(=O)(=O)NCc3ccccc3Cl)ccc21`?
Methyltransferases: inactive

How did O=C(Cn1nc2n(CCc3ccccc3)c(=O)c3ccccc3n2c1=O)Nc1ccccc1F do in these assays?
Methyltransferases: inactive

How did CC1(C)CCC(c2ccc(Cl)cc2)=C(CN2CCN(c3ccc(C(=O)NS(=O)(=O)c4ccc(N[C@H](CCN5CCOCC5)CSc5ccccc5)c(S(=O)(=O)C(F)(F)F)c4)cc3)CC2)C1 do in these assays?
Methyltransferases: active

How did CC(C)n1c(=O)c2ccc(C(=O)NC3CCCCC3)cc2n2c(=O)n(CC(=O)NC3CCCC3)nc12 do in these assays?
Methyltransferases: inactive

What do the screens show for `COCCCNC(=O)CCc1nnc2n(CCc3ccccc3)c(=O)c3ccccc3n12`?
Methyltransferases: inactive

Results for CC1(C(=O)NC2CCCCC2)Cn2c(cc3occc32)C(=O)N1CCCc1ccccc1 (stereo not drawn) ?
Methyltransferases: inactive

Results for N#Cc1ccc(C(=O)NCc2nn(Cc3ccccc3)c3ccccc23)c(F)c1 ?
Methyltransferases: inactive

Results for COc1ccc(CCNC(=O)CCCc2nnc3n4nc(C)nc4c4ccccc4n23)cc1OC ?
Methyltransferases: inactive

How did COc1cccc(NC(=O)Cn2c(=O)oc3cc(S(=O)(=O)N4CC(C)CC(C)C4)ccc32)c1 (stereo not drawn) do in these assays?
Methyltransferases: inactive

How did NC(N)=NC(=O)c1cnn(-c2cccc3ncccc23)c1C1CC1 do in these assays?
Methyltransferases: active

Results for COC(=O)C1=CO[C@@H](O[C@@H]2O[C@H](CO)[C@@H](O)[C@H](O)[C@H]2O)[C@H]2[C@@H]1CC(OC)O[C@@H]2C (stereo partly drawn) ?
Methyltransferases: active

How did Cc1ccc(Cn2c(=O)c3ccccc3n3c(CCC(=O)NCCCOC(C)C)nnc23)cc1 do in these assays?
Methyltransferases: inactive

Results for Cc1ccc(C)c(Cn2nc3n(C)c(=O)c4ccc(C(=O)NC5CCCC5)cc4n3c2=O)c1 ?
Methyltransferases: inactive

How did OC[C@H]1O[C@@H](n2cnc3cncnc32)[C@H](O)[C@@H]1O do in these assays?
Methyltransferases: active

What do the screens show for `Fc1ccc(C(OCCCc2cnc[nH]2)c2ccc(F)cc2)cc1`?
Methyltransferases: active

Results for Oc1ccc(Nc2nc(-c3ccc(Cl)cc3)cs2)cc1 ?
Methyltransferases: inactive

Results for Cc1ccc(C(=O)CSc2nnc3n(C)c(=O)c4ccc(C(=O)NC5CCCCC5)cc4n23)c(C)c1 ?
Methyltransferases: inactive

How did CCN1C(=O)c2cc(C(=O)Nc3ccc(C)c(C)c3)nn2CC1(C)C(=O)NC1CCCC1 (stereo not drawn) do in these assays?
Methyltransferases: inactive

What do the screens show for `CCOC(=O)c1cc2n(n1)CC(C)(C(=O)NCc1ccc(C)cc1)N(c1cccc(F)c1)C2=O` (stereo not drawn)?
Methyltransferases: inactive

What do the screens show for `O=C(Cn1c(=O)oc2cc(S(=O)(=O)NC3CCCC3)ccc21)N1CCCC1`?
Methyltransferases: inactive

Results for COc1cc(/C=C/CO)ccc1O[C@@H]1O[C@H](CO)[C@@H](O)[C@H](O)[C@H]1O ?
Methyltransferases: inactive

Results for CN1C(=O)[C@H]2CN(Cc3cn[nH]c3-c3ccc(F)cc3)C[C@H]2C1=O ?
Methyltransferases: inactive

How did CC(CN1C(=O)c2cc3occc3n2CC1(C)C(=O)NC1CCCCCCC1)c1ccccc1 (stereo not drawn) do in these assays?
Methyltransferases: inactive

Results for O=C1N[C@@H]2CCN(C(=O)c3ccc(-c4ccccc4)cc3)[C@@H]2C(=O)N1Cc1ccccc1 ?
Methyltransferases: inactive

Results for CCc1cc(Nc2nccc(-c3c(-c4ccc(OC)c(C(=O)Nc5c(F)cccc5F)c4)nc4ccccn34)n2)c(OC)cc1N1CCC(N2CCN(S(C)(=O)=O)CC2)CC1 ?
Methyltransferases: active

What do the screens show for `CC(C)CNC(=O)c1ccc2c(=O)n(C(C)C)c3nn(CC(=O)Nc4ccc(F)cc4)c(=O)n3c2c1`?
Methyltransferases: inactive

Assay outcomes: PubChem, National Center for Advancing Translational Sciences (NCATS)
